Results on 14 molecules are retold here after PubChem BioAssay (NCATS).

Inconclusive results are not listed. Calls of active or inactive are those of the source. The call rests on the fitted dose curve; in most records, active means well fitted inhibition curve with a large enough effect; inconclusive means small, poorly fitted or top-dose-only effect; inactive means flat fitted curve, though single readings scatter.

Test in all cases: qHTS profiling for inhibitors of Plasmodium falciparum proliferation (AID 504749); further: nearly all actives have a fitted effect of over 60% in size
Common to all, as to conditions: P. falciparum in erythrocytes, SYBR Green DNA, 72 h; series mostly up to 28.7 µM
Background: Quantitative high-throughput screening tests each substance at several concentrations.

One assay has as its system CP238. A digest of the protocol:
(§1)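 P. falciparum-infected erythrocytes (0.3% parasitemia, 2.5% hematocrit final) were exposed to compounds for 72 h at 37 C in 5% CO2, then lysed with SYBR Green buffer overnight at room temperature; parasite DNA fluorescence was normalized to artemisinin and DMSO controls.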

Another assay has as its system CP247. A digest of the protocol: as §1
The subject of a further assay is CP250. The method, boiled down:
as §1

A further assay has as its system CP252. A digest of the protocol:
as §1

In the next assay the test system is CP256. A digest of the protocol: as §1
Another assay relates to CP260. The method, boiled down: as §1
Another assay has as its system CP262. The method, boiled down:
as §1

The test system of a further assay is CP265. The method, boiled down: as §1
A further assay has as its system CP266. A digest of the protocol:
as §1

The subject of a further assay is CP286. A digest of the protocol:
as §1

The test system of a further assay is CP291. The method, boiled down: as §1
The test system of a further assay is CP297. The method, boiled down: as §1
The next assay relates to CP305. A digest of the protocol:
as §1

The subject of another assay is CP315. A digest of the protocol: as §1
A further assay concerns CP325. A digest of the protocol: as §1
The subject of a further assay is CP335. A digest of the protocol:
as §1

The next assay relates to DFO2036. The method, boiled down:
as §1

For a further assay, the system named is CP268. A digest of the protocol: as §1
The subject of another assay is CP269. A digest of the protocol:
as §1

Another assay deals with CP329. A digest of the protocol:
as §1
Potency means the concentration at half of the fitted maximal effect.

As for `C[C@@H](CN(C)C)CN1c2ccccc2Sc2ccccc21`, the Potency entry in the assay with CP238, in the assay with CP247, in the assay on CP250, with CP252, with CP256 and with CP260 was “inactive” in each case. For the same molecule, the Potency result in the assay with CP262, in the assay on CP265, with CP266, with CP286, in the assay with CP291 and in the assay with CP297 was “inactive” throughout. The Potency result in the assay with CP305, in the assay with CP315, with CP325, in the assay on CP335 and in the assay on DFO2036 was “inactive” in each case.

For `CC(Cc1cccc(C(F)(F)F)c1)NCCOC(=O)c1ccccc1` (stereo not drawn), the Potency entry in the assay on CP238, in the assay on CP247, in the assay with CP250, in the assay with CP252, with CP256 and in the assay with CP260 was “inactive” each time. Further, the Potency result in the assay on CP262, with CP265, in the assay with CP266, in the assay on CP268, with CP269 and in the assay with CP286 was “inactive” throughout. For the same molecule, the Potency result with CP291, with CP305, in the assay with CP315, in the assay on CP325, with CP329 and in the assay with CP335 was “inactive” in each case. For the same molecule, the Potency result with DFO2036 is “inactive”.

On to `CC(=O)Oc1ccc(C(c2ccc(OC(C)=O)cc2)c2ccccn2)cc1`, for which the Potency entry in the assay on CP238, in the assay with CP247, with CP250, with CP252, in the assay with CP256 and in the assay on CP260 was “inactive” throughout. In addition, the Potency entry in the assay with CP262, in the assay with CP265, in the assay with CP266, in the assay on CP268, in the assay with CP269 and in the assay on CP286 was “inactive” each time. For the same molecule, the Potency entry in the assay with CP297, with CP305, with CP315, in the assay on CP325, in the assay on CP329 and in the assay with CP335 was “inactive” each time. In the assay on DFO2036, the Potency result is “inactive”.

Consider `COc1cc2c(cc1OC)C(C(C(=O)N(CCc1ccc(OC)c(OC)c1OC)CCc1ccc(OC)c(OC)c1OC)c1ccccc1)=NCC2` (stereo not drawn), for which the Potency was 6.31 µM (active) with CP238; 4.47 µM (active) in the assay on CP247; 7.08 µM (active) in the assay with CP250; 5.01 µM (active) in the assay with CP252; 5.62 µM (active) in the assay with CP256; 3.55 µM (active) in the assay on CP260. Besides, the Potency in the assay on CP262 was 9.53 µM (active); in the assay with CP265 it was 7.94 µM (active); in the assay with CP268, 13.5 µM (active); with CP269, 6.75 µM (active); in the assay on CP286, 7.94 µM (active); in the assay with CP291, 15.1 µM (active). In addition, the Potency with CP297 was 3.38 µM (active); in the assay with CP305, 15.1 µM (active); in the assay on CP315, 13.5 µM (active); in the assay with CP325, 16.9 µM (active); in the assay with CP329 it was 13.5 µM (active); in the assay with CP335, 5.36 µM (active). Also, in the assay on DFO2036, the Potency result was “inactive”.

On to `CCN(CC)C(=O)N1CCN(C)CC1`, for which the Potency entry with CP238, in the assay on CP247, with CP250, with CP252, in the assay with CP256 and in the assay on CP260 was “inactive” in each case. Besides, the Potency result with CP262, with CP265, in the assay with CP268, with CP269, with CP286 and with CP291 was “inactive” each time. The Potency entry with CP297, in the assay with CP305, in the assay with CP315, with CP325, in the assay on CP329 and in the assay with CP335 was “inactive” each time. Moreover, in the assay on DFO2036, the Potency entry was “inactive”.

For `C[C@H](O)C(=O)Nc1c(I)c(C(=O)NC(CO)CO)c(I)c(C(=O)NC(CO)CO)c1I`, the Potency entry in the assay with CP238, in the assay on CP247, with CP250, in the assay on CP252, with CP256 and with CP260 was “inactive” each time. Further, the Potency result in the assay on CP262, in the assay with CP265, in the assay on CP266, with CP268, in the assay with CP269 and with CP286 was “inactive” each time. In addition, the Potency result with CP291, in the assay with CP297, in the assay with CP305, with CP325, in the assay with CP329 and with CP335 was “inactive” throughout. For the same molecule, the Potency entry with DFO2036 was “inactive”.

Turning to `Oc1c(Cl)cc(Cl)cc1Sc1cc(Cl)cc(Cl)c1O`, the Potency entry with CP238, in the assay on CP247, in the assay on CP250, in the assay on CP252, in the assay with CP256 and in the assay on CP260 was “inactive” each time. The Potency entry with CP262, in the assay with CP265, in the assay with CP266, in the assay on CP268, in the assay with CP269 and with CP286 was “inactive” each time. The Potency result in the assay on CP291, with CP305, in the assay with CP315, in the assay on CP325, with CP329 and in the assay on CP335 was “inactive” each time. Besides, the Potency result in the assay on DFO2036 is “inactive”.

For the molecule `CC(C)(Oc1ccc(Cl)cc1)C(=O)O`, the Potency result with CP238, with CP247, in the assay on CP250, with CP252, in the assay with CP256 and with CP260 was “inactive” throughout. Also, the Potency entry in the assay on CP262, with CP265, in the assay with CP266, in the assay with CP268, in the assay with CP269 and in the assay on CP286 was “inactive” in each case. In addition, the Potency entry with CP297, in the assay on CP315, with CP325, with CP329 and with DFO2036 was “inactive” in each case.

As for `O=C(OCCOCCO)c1ccccc1Nc1cccc(C(F)(F)F)c1`, the Potency entry in the assay with CP238, with CP247, in the assay on CP250, in the assay with CP252, with CP256 and in the assay on CP260 was “inactive” each time. Further, the Potency result with CP262, in the assay on CP265, with CP268, in the assay on CP269, with CP286 and with CP291 was “inactive” in each case. The Potency result in the assay on CP297, in the assay on CP305, with CP315, with CP325, with CP329 and with CP335 was “inactive” throughout. The Potency result in the assay with DFO2036 was “inactive”.

Turning to `O=C1[C@H]2CCCC[C@H]2C(=O)N1CCCCN1CCN(c2nsc3ccccc23)CC1`, the Potency result in the assay on CP238, with CP247, with CP250, in the assay on CP252, in the assay with CP256 and in the assay with CP260 was “inactive” in each case. The Potency result with CP262, with CP265, with CP266, in the assay with CP268, with CP269 and with CP286 was “inactive” in each case. Also, the Potency result with CP291, with CP305, with CP315, in the assay with CP325, with CP329 and in the assay with CP335 was “inactive” throughout. Besides, the Potency entry in the assay on DFO2036 was “inactive”.

For `Cc1ccc(O)c2ncccc12`, the Potency result in the assay with CP238, in the assay with CP247, with CP250, in the assay with CP252, in the assay with CP256 and in the assay with CP262 was “inactive” in each case. Moreover, the Potency result with CP265, in the assay with CP266, in the assay with CP268, in the assay on CP269, in the assay on CP291 and in the assay on CP297 was “inactive” in each case. For the same molecule, the Potency entry in the assay with CP305, with CP315, with CP325 and with CP329 was “inactive” in each case.

On to `CCN1CCN(c2cc3c(cc2F)c(=O)c(C(=O)O)cn3C2CC2)CC1`, for which the Potency result in the assay on CP238, in the assay on CP247, in the assay with CP250, with CP252, with CP256 and in the assay with CP262 was “inactive” throughout. For the same molecule, the Potency result in the assay on CP265, with CP266, in the assay with CP268, in the assay on CP269, in the assay on CP291 and in the assay with CP297 was “inactive” in each case. In addition, the Potency entry with CP315, with CP325, with CP329 and in the assay with DFO2036 was “inactive” throughout.

`CC(C)=CCC1C(=O)N(c2ccccc2)N(c2ccccc2)C1=O`: the Potency entry in the assay with CP238, in the assay with CP247, in the assay with CP265, in the assay on CP266, in the assay on CP268 and in the assay on CP315 was “inactive” in each case.

Regarding `CCCN1CCCC[C@H]1C(=O)Nc1c(C)cccc1C`, the Potency result in the assay on CP238, in the assay with CP247, in the assay with CP250, in the assay on CP252, in the assay with CP256 and in the assay on CP260 was “inactive” throughout. Also, the Potency result in the assay on CP262, in the assay on CP266, in the assay with CP269, in the assay with CP286, in the assay on CP291 and in the assay with CP315 was “inactive” in each case. Besides, the Potency entry with CP329 and in the assay with DFO2036 was “inactive” each time.
